# ADAM17 inh: ADAM17 inhibitors, primary screen, biochemical, QFRET | inhibition, % at 6.95 µM | Disintegrin and metalloproteinase domain-containing protein 17 (Homo sapiens), P78536 | AID 720648, 2013 | recombinant ADAM17, EDANS/DABCYL FRET peptide cleavage | 370,000 compounds, 0.83% hits;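 active = inhibition above the mean of compounds lying between control limits plus 3 SD, set per campaign, cut at about 8.5% in these data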;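 also: 0% = DMSO-only wells as the low control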
# ADAM10 inh: human ADAM10 inhibitors, primary screen, biochemical, QFRET, HTS; Disintegrin and metalloproteinase domain-containing protein 10 (Homo sapiens), O14672; recombinant ADAM10, EDANS/DABCYL FRET peptide cleavage, 3 h; inhibition, % at 7 µM; 370,000 compounds, 0.62% hits; AID 720582, 2013;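 active = inhibition above a per-campaign cutoff equal to the mean of compounds falling between control-based bounds plus 3 SD, cut at about 20% in these data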;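 also: 0% = DMSO wells while the 100% control is not disclosed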
# GRIN3A LBD mod: binders of NR3A ligand-binding domain, primary screen, biophysical, differential scanning fluorimetry, uHTS | Glutamate receptor ionotropic, NMDA 3A (GRIN3A) ligand-binding domain | NR3A LBD differential scanning fluorimetry, Tm shift; 0% = protein alone, 100% = glycine-bound protein | Tm shift relative to glycine control, % at 25 µM | 340,000 compounds, 2.5% hits;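 active = melting temperature shift of at least 10% of the positive control shift, at one fixed dose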
# AHR activator: AHR activators, primary screen, cell-based, luminescence, luciferase reporter, human; Aryl hydrocarbon receptor (Homo sapiens), P35869; AHR-responsive luciferase reporter cells; activation, % at 5 µM; 320,000 compounds, 2.5% hits; in the data active = activation above about 47%;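 also: 0% = vehicle wells and 100% = reference agonist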
# rCAG RNA binder: binders of r(CAG) RNA repeats, primary screen, biochemical, fluorescence; r(CAG) RNA repeat, TO-PRO-1 dye displacement fluorescence; inhibition, % at 3 µM; 370,000 compounds, 1.3% hits;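 active = inhibition above the plate cutoff, the mean of all test compounds on that plate plus 3 SD, cut at about 35% in these data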;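 also: 0% = DMSO alone and 100% = 100 µM mitoxantrone as full dye displacement; higher means more dye released from RNA so lower well fluorescence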
# proKLK7 act: proKLK7 zymogen activators, primary screen, biochemical, fluorescence intensity; 370,000 compounds, 0.9% hits; AID 652039, 2013; activation, % at 7 µM; purified proKLK7, EDANS-DABCYL substrate fluorescence; 100% is mature enzyme control, 0% vehicle;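 active = activation above the mean of all tested compounds plus 3 SD, computed per campaign excluding outliers beyond control limits, cut at about 13% in these data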
# Target sequence (P49862 whole entry, looked up): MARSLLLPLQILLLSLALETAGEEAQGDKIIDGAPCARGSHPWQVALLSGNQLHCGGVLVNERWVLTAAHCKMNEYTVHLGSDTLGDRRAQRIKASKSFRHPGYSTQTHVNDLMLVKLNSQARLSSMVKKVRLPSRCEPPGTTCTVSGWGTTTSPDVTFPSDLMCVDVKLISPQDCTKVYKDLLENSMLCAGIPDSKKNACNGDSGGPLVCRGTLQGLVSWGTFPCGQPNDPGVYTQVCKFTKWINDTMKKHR
# Active calls of the source: *; nt = not tested or not shown. In the library only some 7% were active in any assay of this set; here they are far more common.
SMILES,ADAM17 inh,ADAM10 inh,GRIN3A LBD mod,AHR activator,rCAG RNA binder,proKLK7 act
CCC1=[N+](CC(=O)c2ccc(C)cc2)CCn2c(C)ccc21,-23,-106,-3,71*,9,9
COc1ccc(C=C2SC(=O)NC2=O)cc1OC,-5,-19,16*,nt,5,1
COc1cccc(/C=N/Nc2ncnc3c2[nH]c2ccc(C)cc23)c1OC,-4,-22,2,62*,9,-1
NS(=O)(=O)c1ccc(Nc2nc(-c3ccc(F)cc3)cs2)cc1,7,15,25*,-6,25,0
COc1cccc(N2CCN(C(=O)c3ccc(CS(=O)Cc4ccccc4Cl)o3)CC2)c1 (configuration not stated),0,-5,-1,1,-6,0
COC(=O)c1cc2c(c3c4cc(F)ccc4n(S(=O)(=O)c4ccccc4)c13)C(=O)N(C)C2,-2,-15,nt,nt,8,0
COc1cccc(C(=O)NCC(C)(C)SCc2ccc(F)cc2)c1,2,9,10*,4,-9,0
Nc1cc2c(cc1Cl)-c1ccccc1C2=NO,6,13,34*,nt,14,0
CCCCOCCCNC(=O)C[C@H]1C[C@@]2(C(=O)OCC)CCCC3=C2N(CCC3)C1=O,2,3,nt,nt,-2,1
O=C(O)CCCNc1c(C(=O)Nc2ccc(Cl)cc2)cc([N+](=O)[O-])cc1[N+](=O)[O-],6,12,-1,56*,26,-1
O=C(CN1c2ccccc2Sc2ccccc21)N/N=C/c1ccccc1,1,4,5,0,4,0
CCN1CCCCC(NC(=O)c2ccc(Cl)cc2Cl)C1=O (configuration not stated),-9,-9,nt,nt,2,1
COc1cccc(CN(C(=O)c2ccc([N+](=O)[O-])cc2)C2CCS(=O)(=O)C2)c1 (configuration not stated),-3,9,-3,0,1,0
COc1cccc(C(=O)NCCSc2ccc(F)cc2)c1,-1,-3,-1,9,-3,-1
CC[C@]12c3[nH]c4ccccc4c3CCN1C(=O)C(CC(=O)NCc1ccco1)C[C@@H]2C(=O)N1CCN(C(=O)c2ccco2)CC1 (some centres not stated),-4,-4,-2,2,3,0
Cc1ccc(-c2cc(-c3ccccc3)no2)c(O)c1,3,3,5,44,2,0
O=C(N[C@H]1C[C@@H]2O[C@H](CO)CC[C@@H]2O[C@@H]1CCc1ccc(-c2cccnc2)cc1)c1cccc(F)c1,0,0,nt,nt,4,0
Cc1ccc(-n2c(-c3ccncc3)n[nH]c2=S)c(C)c1,1,0,0,0,0,0
O=C(O)/C=C/c1cccc(NC(=O)Nc2ccc([N+](=O)[O-])cc2)c1,-2,-2,18*,3,6,0
COc1cc(/C=C2\SC(=Nc3ccccc3OC)NC2=O)ccc1O,3,0,-6,6,11,-1
CN(C)c1ccc(Cc2cc3c(O)ccc(O)c3cc(Cc3ccc(N(C)C)cc3)c2=O)cc1,1,-5,-30,nt,76*,0
O=C(NNC(=S)NC(=O)c1cccs1)c1ccc(NC(=O)c2ccccc2)cc1,-1,-3,23*,9,34,0
CCOC(=O)c1nc2c(ccc3ccccc32)cc1C,-59,-148,0,-1,12,-3
CCCC[C@@H]1CNC(=O)C(=O)N1CCCCC1CCCCC1,-1,-1,nt,nt,0,0
CC1(C(=O)Nc2ccccc2)CCN1C(=O)Cc1ccc(-c2ccccc2)cc1 (configuration not stated),4,-6,nt,nt,2,0

# Screens from PubChem.
